Assay [1] is described as follows: ACEA_AR_agonist_AUC_viability: ACEA Biosciences xCELLigence Real-Time Cell Analysis on Androgen Receptor Agonism for Viability (AID 2283775).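 As to AC50: viability read 80 hours after compound addition.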 The gist of the method: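 22Rv1 cells; impedance growth kinetics; 8-pt 1:4 dilutions from 100 uM top final, ≤0.5% DMSO; n = 2; 80 h read; AUC viability, loss-of-signal vs DMSO.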
Assay [2] can be described thus: ACEA_AR_antagonist_AUC_viability: ACEA Biosciences xCELLigence Real-Time Cell Analysis on Androgen Receptor Antagonism for Viability (AID 2283776).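 Also: 22Rv1 human prostate cancer cells growing on impedance electrode plates; hits lower the growth signal relative to DMSO meaning cytotoxicity.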 A digest of the protocol: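 Impedance read-out (RT-CES): area under growth curve at 80 h post-dose, loss of signal scored vs DMSO baseline. 22Rv1 cells; 8-pt 1:4 series, top 100 uM final, ≤0.5% DMSO; biological duplicate.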

Assay [3] is described as follows: ACEA_ER_AUC_viability: ACEA Biosciences xCELLigence Real-Time Cell Analysis on Estrogen Receptor Agonism for Viability (AID 2283782).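 Also: hit means loss of impedance signal meaning reduced cell growth or viability.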 The gist of the method:
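Continuous-exposure impedance cell analysis uses T-47D cells in charcoal-stripped serum, eight 1:4 dilutions topping at 100 uM final, biological duplicate. Area under the growth curve at 80 h is fitted against DMSO baseline.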

For assay [4], the target named is zebrafish Estrogen Receptor (ESR1), esr1 (gene 259252) (UniProt P57717). Briefly: ATG_zfER1_XSP1: Attagene TRANS-FACTORIAL Multi-Species (XSP1) HepG2 Assay for zebrafish Estrogen Receptor (ESR1) (AID 2283772). The gist of the method:
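Readout: fluorescent reporter mRNA, RT-PCR plus FAM labelling, HpaI digest, capillary electrophoresis; gain-of-signal fit vs DMSO. HepG2, transient multi-reporter TRANS (NR-GAL4 chimera), 24 h chemical exposure, 3 nM 6-alpha-fluorotestosterone co-added.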

In assay [5] the test system is zebrafish Estrogen Receptor (ESR2B), gene 317733. The experiment in a line: ATG_zfER2b_XSP1: Attagene TRANS-FACTORIAL Multi-Species (XSP1) HepG2 Assay for zebrafish Estrogen Receptor (ESR2B) (AID 2283773). A digest of the protocol:
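Human hepatoma HepG2, transiently transfected with multi-reporter units; exogenous zebrafish ESR2B-Gal4 activity measured. Exposure 24 h alongside 3 nM 6-alpha-fluorotestosterone to partly stimulate AR.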

Assay [6] deals with frog Estrogen Receptor (ESR2), gene 100174814. The experiment in a line: ATG_frER2_XSP1: Attagene TRANS-FACTORIAL Multi-Species (XSP1) HepG2 Assay for frog Estrogen Receptor (ESR2) (AID 2283774). The gist of the method:
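Multiplexed TRANS-format reporter assay in human hepatoma HepG2: chimeric nuclear receptor-Gal4 activity reported as mRNA induction at 24 h, detected by fluorescent RT-PCR products on capillary electrophoresis and fitted upward from DMSO baseline.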

The test system of assay [7] is frog Estrogen Receptor (ESR1), gene 398734. Briefly: ATG_frER1_XSP1: Attagene TRANS-FACTORIAL Multi-Species (XSP1) HepG2 Assay for frog Estrogen Receptor (ESR1) (AID 2283777). A digest of the protocol: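 After transient transfection and 24 h compound treatment, total RNA from HepG2 cells was reverse-transcribed, amplified, FAM-labeled and resolved by capillary electrophoresis. Signal increases were fitted against DMSO controls.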

Assay [8] has as its system zebrafish Estrogen Receptor (ESR2A), gene 317734. The experiment in a line: ATG_zfER2a_XSP1: Attagene TRANS-FACTORIAL Multi-Species (XSP1) HepG2 Assay for zebrafish Estrogen Receptor (ESR2A) (AID 2283778). The gist of the method:
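Gain-of-signal reporter transcription readout from GAL4-UAS units in transiently transfected HepG2 cells, 24 h exposure, 3 nM 6-alpha-fluorotestosterone co-present. Detection by RT-PCR with capillary electrophoresis fluorescence.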

In assay [9] the target is chicken Estrogen Receptor (ESR1), ESR1 (gene 396099) (UniProt P06212). Briefly: ATG_chERa_XSP1: Attagene TRANS-FACTORIAL Multi-Species (XSP1) HepG2 Assay for chicken Estrogen Receptor (ESR1) (AID 2283779). The gist of the method: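 Gain-of-signal reporter transcription, relative to DMSO, was scored in transiently transfected HepG2 cells after a 24 h dose. Fluorescence intensity of amplified, digested reporter cDNA fragments served as the endpoint.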

For assay [10], the target named is Estrogen receptor (Homo sapiens) (UniProt P03372). Briefly: ATG_hERa_XSP1: Attagene TRANS-FACTORIAL Multi-Species (XSP1) HepG2 Assay for human Estrogen Receptor (ESR1) (AID 2283780). A digest of the protocol:
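Reporter transcripts from multiplexed GAL4-UAS units driven by NR-Gal4 chimeras in transiently transfected HepG2 were measured by RT-PCR with capillary electrophoresis 24 h post-dose, with 3 nM 6-alpha-fluorotestosterone present; gain-of-signal relative to DMSO.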

The subject of assay [11] is turtle Estrogen Receptor (ESR1), gene 101933533. The experiment in a line: ATG_trERa_XSP1: Attagene TRANS-FACTORIAL Multi-Species (XSP1) HepG2 Assay for turtle Estrogen Receptor (ESR1) (AID 2283781). A digest of the protocol: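 Cell-based chimeric NR-Gal4 transactivation; HepG2; 24 h dosing; mRNA reporter detected by RT-PCR and capillary electrophoresis fluorescence.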

Assay [12] has as its system chicken Androgen Receptor (AR), gene 422165. The experiment in a line: ATG_chAR_XSP1: Attagene TRANS-FACTORIAL Multi-Species (XSP1) HepG2 Assay for chicken Androgen Receptor (AR) (AID 2283768). The gist of the method: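 Reporter mRNA read by RT-PCR with fluorescent labelling and capillary electrophoresis 24 h after chemical dosing of transiently transfected HepG2 cells. Chicken AR-Gal4 chimera, partially stimulated with 3 nM 6-alpha-fluorotestosterone; activity fitted upward relative to DMSO.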

Assay [13] deals with zebrafish Androgen Receptor (AR), gene 100005148. Briefly: ATG_zfAR_XSP1: Attagene TRANS-FACTORIAL Multi-Species (XSP1) HepG2 Assay for zebrafish Androgen Receptor (AR) (AID 2283771). A digest of the protocol:
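Gain-of-signal versus DMSO was measured as reporter transcripts quantified by RT-PCR, fluorescent labelling and capillary electrophoresis after 24 h chemical exposure. The cells were HepG2 expressing a chimeric zebrafish AR-GAL4, co-stimulated with 3 nM 6-alpha-fluorotestosterone.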

Assay [14] in a line: STM_H9_NormalizedViability: Cytotoxicity Assessment at 120 hours in the Stemina devTOX quickPredict H9 human embryonic stem cell (hESC)-based Assay (AID 2283784). A digest of the protocol:
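Viability of the cell layer was taken from live-cell protease cleavage of a fluorogenic substrate after compound exposure of undifferentiated H9 stem cells, with replenishment each 24h. Fluorescence was normalized to vehicle (0.1% DMSO).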

Assay [15] deals with Estrogen receptor beta (Homo sapiens) (UniProt Q92731). The experiment in a line: ATG_hERb_XSP1: Attagene TRANS-FACTORIAL Multi-Species (XSP1) HepG2 Assay for human Estrogen Receptor (ESR2) (AID 2283788). A digest of the protocol: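 Multiplexed trans-activation in transfected HepG2: ERβ-Gal4 reporter transcripts after 24 h treatment, detected by RT-PCR plus capillary electrophoresis.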

Another assay concerns the target AR (gene 367) (UniProt P10275). The experiment in a line: ACEA_AR_agonist_80hr: ACEA Biosciences xCELLigence Real-Time Cell Analysis on Androgen Receptor Agonism for Proliferation (AID 2283783).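 Also: hits increase impedance growth signal above DMSO baseline.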 The gist of the method:
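Real-time cell-growth kinetics were recorded by electrode impedance in 22Rv1 cells exposed to test chemicals up to 100 uM final; the 80 h timepoint served as the readout, fitted upward relative to DMSO controls, in biological duplicate.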

The subject of assay [16] is turtle Androgen Receptor (AR), gene 101947425. Briefly: ATG_trAR_XSP1: Attagene TRANS-FACTORIAL Multi-Species (XSP1) HepG2 Assay for turtle Androgen Receptor (AR) (AID 2283786). The gist of the method: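 Partial androgen stimulation is provided by 3 nM 6-alpha-fluorotestosterone in a multi-species trans-factorial panel expressing a turtle AR–GAL4 fusion in HepG2. After 24 h, reporter mRNA is measured by RT-PCR and capillary electrophoresis and fitted upward against DMSO.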

Records with an inconclusive call do not appear. Active and inactive are the calls of the source. The calls were made as follows: active = hit-call score of the fitted dose curve at least 0.9, where 1 is the maximum; inconclusive = response in the unintended direction; inactive = score below 0.9.

Sequence of zebrafish Estrogen Receptor (ESR1), esr1 (gene 259252) (P57717 whole entry, looked up, the tested form may be a part): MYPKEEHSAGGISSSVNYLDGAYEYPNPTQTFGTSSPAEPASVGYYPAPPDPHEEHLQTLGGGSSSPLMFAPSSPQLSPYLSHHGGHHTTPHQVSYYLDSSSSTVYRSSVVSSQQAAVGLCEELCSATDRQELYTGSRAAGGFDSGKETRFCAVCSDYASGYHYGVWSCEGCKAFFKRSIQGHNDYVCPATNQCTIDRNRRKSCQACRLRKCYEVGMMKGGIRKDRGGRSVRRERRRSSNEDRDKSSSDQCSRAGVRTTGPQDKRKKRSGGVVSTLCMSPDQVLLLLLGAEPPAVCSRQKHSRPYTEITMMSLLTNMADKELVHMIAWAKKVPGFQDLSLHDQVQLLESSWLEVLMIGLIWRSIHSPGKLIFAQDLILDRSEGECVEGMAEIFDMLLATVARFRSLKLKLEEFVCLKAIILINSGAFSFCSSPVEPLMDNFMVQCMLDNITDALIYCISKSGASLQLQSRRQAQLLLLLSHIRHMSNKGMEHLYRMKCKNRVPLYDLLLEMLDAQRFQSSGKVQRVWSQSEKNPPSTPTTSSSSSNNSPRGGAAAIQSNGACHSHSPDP
Sequence of chicken Estrogen Receptor (ESR1), ESR1 (gene 396099) (P06212 whole entry, looked up, the tested form may be a part): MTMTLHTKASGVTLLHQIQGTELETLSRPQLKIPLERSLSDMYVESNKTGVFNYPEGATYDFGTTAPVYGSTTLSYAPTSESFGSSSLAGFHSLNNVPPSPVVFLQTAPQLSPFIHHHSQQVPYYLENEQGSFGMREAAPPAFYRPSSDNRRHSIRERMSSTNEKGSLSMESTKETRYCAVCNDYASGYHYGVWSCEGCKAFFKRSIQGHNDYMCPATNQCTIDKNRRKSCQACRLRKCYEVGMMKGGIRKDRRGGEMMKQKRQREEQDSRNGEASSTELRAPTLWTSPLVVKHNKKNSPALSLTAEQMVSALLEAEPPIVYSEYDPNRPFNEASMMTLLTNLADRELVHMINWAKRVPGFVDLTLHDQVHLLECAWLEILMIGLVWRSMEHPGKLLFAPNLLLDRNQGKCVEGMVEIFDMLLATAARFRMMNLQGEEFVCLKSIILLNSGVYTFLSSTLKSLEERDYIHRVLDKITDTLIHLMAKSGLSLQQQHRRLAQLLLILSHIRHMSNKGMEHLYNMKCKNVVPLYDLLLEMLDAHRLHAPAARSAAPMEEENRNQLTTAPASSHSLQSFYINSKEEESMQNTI
Sequence of Estrogen receptor (Homo sapiens) (P03372 whole entry, looked up, the tested form may be a part): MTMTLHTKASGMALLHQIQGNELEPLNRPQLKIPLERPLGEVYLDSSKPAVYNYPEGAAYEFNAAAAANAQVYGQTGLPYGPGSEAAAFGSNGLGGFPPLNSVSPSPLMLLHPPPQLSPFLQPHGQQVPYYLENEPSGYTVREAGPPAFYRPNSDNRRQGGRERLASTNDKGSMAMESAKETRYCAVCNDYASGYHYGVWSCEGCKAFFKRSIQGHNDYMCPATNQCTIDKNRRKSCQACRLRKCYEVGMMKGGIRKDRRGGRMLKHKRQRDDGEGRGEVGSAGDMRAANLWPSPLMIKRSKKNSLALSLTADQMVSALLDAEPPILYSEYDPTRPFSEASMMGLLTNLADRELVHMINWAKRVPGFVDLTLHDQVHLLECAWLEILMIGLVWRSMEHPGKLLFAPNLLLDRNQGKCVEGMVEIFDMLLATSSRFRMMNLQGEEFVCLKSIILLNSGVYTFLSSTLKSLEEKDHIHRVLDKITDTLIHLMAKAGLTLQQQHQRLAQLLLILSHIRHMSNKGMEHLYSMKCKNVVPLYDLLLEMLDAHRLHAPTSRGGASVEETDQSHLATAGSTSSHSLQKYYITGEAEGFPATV
Sequence of Estrogen receptor beta (Homo sapiens) (Q92731 whole entry, looked up, the tested form may be a part): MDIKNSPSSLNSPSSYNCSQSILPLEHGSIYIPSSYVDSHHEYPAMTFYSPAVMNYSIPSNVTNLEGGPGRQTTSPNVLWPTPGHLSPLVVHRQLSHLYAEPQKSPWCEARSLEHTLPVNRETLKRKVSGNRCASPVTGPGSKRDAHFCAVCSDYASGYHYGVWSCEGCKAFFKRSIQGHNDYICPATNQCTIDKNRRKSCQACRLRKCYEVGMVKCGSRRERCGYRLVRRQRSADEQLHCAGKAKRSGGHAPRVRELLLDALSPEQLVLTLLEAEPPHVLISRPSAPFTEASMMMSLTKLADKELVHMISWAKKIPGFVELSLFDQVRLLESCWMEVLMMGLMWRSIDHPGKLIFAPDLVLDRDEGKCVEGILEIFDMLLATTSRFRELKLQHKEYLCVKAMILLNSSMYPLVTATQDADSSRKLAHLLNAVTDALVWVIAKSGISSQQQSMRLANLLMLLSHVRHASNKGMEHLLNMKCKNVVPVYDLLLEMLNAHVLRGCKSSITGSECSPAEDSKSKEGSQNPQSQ
Sequence of AR (gene 367) (P10275 whole entry, looked up): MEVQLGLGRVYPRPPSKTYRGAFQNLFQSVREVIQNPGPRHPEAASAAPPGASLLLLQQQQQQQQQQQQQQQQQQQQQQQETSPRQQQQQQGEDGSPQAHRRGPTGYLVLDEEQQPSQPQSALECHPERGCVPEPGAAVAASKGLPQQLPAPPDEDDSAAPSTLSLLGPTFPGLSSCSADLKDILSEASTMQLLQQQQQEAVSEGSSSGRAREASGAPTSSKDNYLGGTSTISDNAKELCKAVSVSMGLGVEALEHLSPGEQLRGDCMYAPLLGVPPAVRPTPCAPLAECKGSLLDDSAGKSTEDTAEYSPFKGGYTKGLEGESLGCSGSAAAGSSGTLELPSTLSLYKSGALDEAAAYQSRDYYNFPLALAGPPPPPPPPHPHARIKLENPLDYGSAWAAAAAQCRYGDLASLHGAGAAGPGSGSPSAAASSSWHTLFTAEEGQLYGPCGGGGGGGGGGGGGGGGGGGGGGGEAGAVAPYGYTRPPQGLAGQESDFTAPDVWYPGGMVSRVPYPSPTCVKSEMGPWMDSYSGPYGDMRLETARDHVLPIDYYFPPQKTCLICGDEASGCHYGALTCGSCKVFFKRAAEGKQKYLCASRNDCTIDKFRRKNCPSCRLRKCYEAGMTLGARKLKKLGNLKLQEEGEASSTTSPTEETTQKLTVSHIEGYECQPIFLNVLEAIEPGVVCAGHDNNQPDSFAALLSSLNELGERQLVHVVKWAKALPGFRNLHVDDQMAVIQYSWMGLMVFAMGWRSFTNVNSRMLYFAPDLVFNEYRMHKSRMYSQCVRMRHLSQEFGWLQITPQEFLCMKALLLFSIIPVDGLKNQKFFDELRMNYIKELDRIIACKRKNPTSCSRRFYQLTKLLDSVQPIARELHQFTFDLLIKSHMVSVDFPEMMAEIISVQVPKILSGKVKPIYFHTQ

Consider `ClC1=C(Cl)[C@]2(Cl)[C@H]3[C@H]([C@@H]4C=C[C@H]3C4)[C@@]1(Cl)C2(Cl)Cl`, for which the AC50 in assay [1] was 18.1 µM (active); in [2] it was 18.1 µM (active); in assay [3], 74.5 µM (active).
On to `CCC12COCN1COC2`, for which the molecule was classed as inactive in [1] and in assay [2].
Turning to `O=C(Oc1ccc(Br)cc1)N1CCN2CCC1CC2`, the AC50 in assay [1] was 72.1 µM (active). The molecule was classed as inactive in assay [2] and in [3].
Regarding `Clc1ccc(C(c2ccc(Cl)cc2)C(Cl)Cl)cc1`, the molecule was classed as inactive in assay [4]. Further, the AC50 in assay [5] was 7.14 µM (active); in assay [6], 6.82 µM (active); in assay [1], 21.3 µM (active); in assay [2], 18.1 µM (active); in [7], 8.6 µM (active); in assay [8], 17.8 µM (active). The AC50 in assay [9] is 10.1 µM (active); in [10], 16.4 µM (active); in assay [11] it was 26.4 µM (active); in [3], 26.1 µM (active).
`Cc1ccc([N+](=O)[O-])cc1`: the call in assay [1] and in assay [2] was inactive.
For the molecule `CC(C)(C)OOC(=O)c1ccccc1`, the molecule was called inactive in assay [1], in assay [2] and in [3].
Consider `CCC[CH2][Sn]([Cl])([CH2]CCC)[CH2]CCC`, for which the AC50 in assay [12] was 0.334 µM (active); in assay [6], 0.528 µM (active); in [1], 0.567 µM (active); in assay [2], 0.631 µM (active); in assay [3], 0.767 µM (active); in assay [14] it was 0.642 µM (active). In addition, the molecule was called inactive in assay [13], in [5], in [7], in assay [8] and in assay [10].
Consider `Clc1ccc(C(c2ccc(Cl)cc2)C(Cl)(Cl)Cl)cc1`, for which the result in [13], in [2], in [14] and in assay [15] was inactive. The AC50 in [4] was 41.7 µM (active); in assay [5], 1.95 µM (active); in assay [6], 4.09 µM (active); in [1], 8.63 µM (active); in [7], 1.31 µM (active); in assay [8], 17.6 µM (active). In addition, the AC50 in assay [9] was 2.52 µM (active); in [11], 3.31 µM (active); in assay [3], 28.4 µM (active).
In the case of `O=[N+]([O-])C(Br)(CO)CO`, the results for the AC50 in [1], in assay [2] and in assay [3] were 29.5 µM (active), 39 µM (active) and 32.7 µM (active), respectively. Moreover, the molecule was classed as inactive with AR (gene 367).
`c1ccc(C2CO2)cc1` (configuration not stated): the molecule was classed as inactive in assay [1] and in [2].
Regarding `[O-][Cl+]O`, the molecule was called inactive in assay [1] and in assay [2].
For `Nc1ccc([N+](=O)[O-])cc1`, the AC50 in assay [1] is 16.1 µM (active); in [2] it was 16.8 µM (active); in assay [3], 7.37 µM (active).
With `CCOc1cccc(C2(N3CCN(c4ccccc4)CC3)CCC(C)CC2)c1` (configuration not stated), the call in assay [1], in assay [2] and in assay [3] was inactive.
Turning to `CCCSC(=O)N(CCC)CCC`, the outcome in assay [1] and in assay [2] was inactive.
In the case of `CCCCCCCCOC(=O)c1ccc(C(=O)OCCCCCCCC)c(C(=O)OCCCCCCCC)c1`, the molecule was classed as inactive in assay [1], in [2] and in assay [3].
For the molecule `CC(C)N(Cc1ccccc1)C(=O)C(C)(C)C`, the result in [1] and in [2] was inactive.
`CC(C)(OOC(C)(C)c1ccccc1)c1ccccc1`: the AC50 was 17.2 µM (active) in [1], 24.5 µM (active) in assay [2] and 77.1 µM (active) in [3]. Further, in the assay with AR (gene 367), the outcome was inactive.
Regarding `CCCCCOC(=O)c1ccccc1C(=O)OCCCCC`, the molecule was called inactive in assay [12], in assay [13], in assay [4], in [7], in assay [8] and in assay [16]. The molecule was classed as inactive in [15]. For the same molecule, the AC50 is 40.7 µM (active) in [5]; 27.3 µM (active) in assay [6]; 30 µM (active) in assay [1]; 67.9 µM (active) in assay [2]; 27 µM (active) in assay [9]; 24.2 µM (active) in assay [10]. Moreover, in assay [11], the AC50 is 26.8 µM (active).

For orientation: AC50 means the concentration at which the activity in the assay is half-maximal.
